Results filed as inconclusive are left out. A call without a number means that no potency is given here. Active and inactive are the calls of the source. The call rests on the fitted dose curve; in most records, active means well fitted curve in the direction sought with a large enough effect; inconclusive means small, poorly fitted or top-dose-only effect, or another doubt; inactive means no such curve, though single readings can be large; an effect the other way counts as inactive or inconclusive.
Biological target: Rap guanine nucleotide exchange factor 3 (Homo sapiens) (UniProt O95398)
Assay: Confirmatory qHTS for antagonist of cAMP-regulated guanine nucleotide exchange factor 3 (EPAC1) (AID 1645880); further: nearly all actives have a fitted effect of over 55% in size
Details: EPAC1 Rap1B-BODIPY-GDP exchange, fluorescence; series mostly up to 203 µM
How it was run: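 Released BODIPY-GDP fluoresces less than Rap1-bound BODIPY-GDP; the signal is followed at 480/540 nm at 5-min intervals over 30 min, after 5 min at room temperature. Reactions contain 100 nM EPAC1, 250 nM RAP1B-BODIPY-GDP and 50 uM GDP; results are normalized to ATA and DMSO.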
Potency means the concentration at half of the fitted maximal effect.

Rap guanine nucleotide exchange factor 3 (Homo sapiens), sequence (O95398 whole entry, looked up): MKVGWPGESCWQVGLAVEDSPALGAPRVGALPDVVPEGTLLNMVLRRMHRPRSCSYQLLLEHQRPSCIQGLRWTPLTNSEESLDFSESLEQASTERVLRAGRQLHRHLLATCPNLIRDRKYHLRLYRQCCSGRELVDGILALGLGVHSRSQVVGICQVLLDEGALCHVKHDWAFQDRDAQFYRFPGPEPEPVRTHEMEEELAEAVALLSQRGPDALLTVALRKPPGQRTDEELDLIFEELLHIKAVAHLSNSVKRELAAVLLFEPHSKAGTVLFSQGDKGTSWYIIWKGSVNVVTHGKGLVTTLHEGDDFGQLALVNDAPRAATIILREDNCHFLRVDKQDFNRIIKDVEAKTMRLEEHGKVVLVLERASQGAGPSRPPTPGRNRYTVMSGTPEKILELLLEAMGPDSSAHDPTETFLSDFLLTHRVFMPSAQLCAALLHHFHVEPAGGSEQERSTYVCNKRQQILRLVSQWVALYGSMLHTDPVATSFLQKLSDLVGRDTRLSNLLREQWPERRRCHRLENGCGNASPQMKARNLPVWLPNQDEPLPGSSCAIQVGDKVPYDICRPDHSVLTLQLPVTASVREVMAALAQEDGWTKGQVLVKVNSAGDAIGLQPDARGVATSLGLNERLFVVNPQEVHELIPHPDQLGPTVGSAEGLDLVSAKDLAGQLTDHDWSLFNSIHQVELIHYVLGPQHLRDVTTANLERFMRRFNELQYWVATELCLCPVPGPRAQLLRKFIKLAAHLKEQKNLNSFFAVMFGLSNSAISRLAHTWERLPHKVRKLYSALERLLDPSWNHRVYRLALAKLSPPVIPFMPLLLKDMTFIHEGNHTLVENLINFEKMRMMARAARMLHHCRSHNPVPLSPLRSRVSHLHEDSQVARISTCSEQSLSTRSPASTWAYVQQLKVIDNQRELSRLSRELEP

Row | SMILES | Potency
1 | Nc1ccc2cc3ccc(N)cc3nc2c1 | inactive
2 | CCC(=O)O[C@H]1[C@H](O[C@@H]2[C@@H](C)[C@H](O[C@H]3C[C@@](C)(OC)[C@@H](O)[C@H](C)O3)[C@@H](C)C(=O)O[C@H](CC)[C@@](C)(O)[C@H](O)[C@@H](C)C(=O)[C@H](C)C[C@@]2(C)O)O[C@H](C)C[C@@H]1N(C)C | 12.5 µM (active)
3 | O=C(Nc1ccc(S(=O)(=O)N2CCOCC2)cc1)c1cc(Cl)ccc1NS(=O)(=O)c1ccc(Cl)s1 | 35.2 µM (active)
4 | Nc1cccc2c(N)cccc12 | inactive

Biological target: Rap guanine nucleotide exchange factor 3 (Homo sapiens) (UniProt O95398)
Assay: Confirmatory qHTS for agonist of cAMP-regulated guanine nucleotide exchange factor 3 (EPAC1) (AID 1645881); further: nearly all actives have a fitted effect of over 75% in size
Details: EPAC1 Rap1B BODIPY-GDP exchange fluorescence; series mostly up to 271 µM

Row | SMILES | Potency
5 | Nc1ccc2cc3ccc(N)cc3nc2c1 | 17.7 µM (active)
6 | CCC(=O)O[C@H]1[C@H](O[C@@H]2[C@@H](C)[C@H](O[C@H]3C[C@@](C)(OC)[C@@H](O)[C@H](C)O3)[C@@H](C)C(=O)O[C@H](CC)[C@@](C)(O)[C@H](O)[C@@H](C)C(=O)[C@H](C)C[C@@]2(C)O)O[C@H](C)C[C@@H]1N(C)C | inactive
7 | COC(=O)C1=C(C)NC(COC(N)=O)=C(C(=O)OC(C)C)C1c1cccc(Cl)c1Cl (stereo unspecified) | inactive
8 | Nc1cccc2c(N)cccc12 | inactive

Biological target: Rap guanine nucleotide exchange factor 4 (Homo sapiens) (UniProt Q8WZA2)
Assay: Confirmatory qHTS for agonist of cAMP-regulated guanine nucleotide exchange factor 4 (EPAC2) (AID 1645884);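 further: nucleotide exchange releases bodipy-GDP from Rap1 and this lowers its fluorescence; nearly all actives have a fitted effect of over 65% in size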
Details: EPAC2 GEF activity, Rap1B-BODIPY-GDP fluorescence; series mostly up to 154 µM

Rap guanine nucleotide exchange factor 4 (Homo sapiens), sequence (Q8WZA2 whole entry, looked up): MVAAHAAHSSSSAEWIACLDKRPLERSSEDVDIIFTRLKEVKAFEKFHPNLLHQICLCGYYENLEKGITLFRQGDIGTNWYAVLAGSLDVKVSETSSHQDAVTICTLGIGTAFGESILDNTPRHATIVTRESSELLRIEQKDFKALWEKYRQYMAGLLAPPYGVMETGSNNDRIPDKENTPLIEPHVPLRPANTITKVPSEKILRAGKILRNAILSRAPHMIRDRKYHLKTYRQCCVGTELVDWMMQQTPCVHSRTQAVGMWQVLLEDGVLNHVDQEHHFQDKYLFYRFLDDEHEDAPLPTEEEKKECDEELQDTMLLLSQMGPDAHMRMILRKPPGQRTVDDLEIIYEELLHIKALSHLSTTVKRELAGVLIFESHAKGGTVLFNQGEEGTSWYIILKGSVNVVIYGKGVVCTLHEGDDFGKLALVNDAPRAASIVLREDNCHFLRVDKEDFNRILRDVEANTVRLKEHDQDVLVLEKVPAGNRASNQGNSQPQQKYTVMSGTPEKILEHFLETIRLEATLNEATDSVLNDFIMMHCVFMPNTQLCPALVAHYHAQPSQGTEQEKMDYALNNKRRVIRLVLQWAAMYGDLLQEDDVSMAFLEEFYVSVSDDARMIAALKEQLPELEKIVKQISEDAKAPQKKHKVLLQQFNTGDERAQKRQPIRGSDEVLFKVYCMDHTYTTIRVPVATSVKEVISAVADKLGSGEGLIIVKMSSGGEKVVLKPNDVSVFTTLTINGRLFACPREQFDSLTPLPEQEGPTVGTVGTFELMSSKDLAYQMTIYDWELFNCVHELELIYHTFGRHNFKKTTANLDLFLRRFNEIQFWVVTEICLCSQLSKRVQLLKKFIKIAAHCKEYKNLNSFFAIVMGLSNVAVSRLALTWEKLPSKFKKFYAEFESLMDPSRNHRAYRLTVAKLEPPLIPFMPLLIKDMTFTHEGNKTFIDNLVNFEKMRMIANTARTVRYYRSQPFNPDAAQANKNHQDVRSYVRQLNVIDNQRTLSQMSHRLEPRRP

Row | SMILES | Potency
9 | Nc1ccc2cc3ccc(N)cc3nc2c1 | 22.3 µM (active)
10 | CCC(=O)O[C@H]1[C@H](O[C@@H]2[C@@H](C)[C@H](O[C@H]3C[C@@](C)(OC)[C@@H](O)[C@H](C)O3)[C@@H](C)C(=O)O[C@H](CC)[C@@](C)(O)[C@H](O)[C@@H](C)C(=O)[C@H](C)C[C@@]2(C)O)O[C@H](C)C[C@@H]1N(C)C | inactive
11 | COC(=O)C1=C(C)NC(COC(N)=O)=C(C(=O)OC(C)C)C1c1cccc(Cl)c1Cl (stereo unspecified) | inactive

Biological target: Rap guanine nucleotide exchange factor 4 (Homo sapiens) (UniProt Q8WZA2)
Assay: Confirmatory qHTS for antagonist of cAMP-regulated guanine nucleotide exchange factor 4 (EPAC2) (AID 1645885); further: nearly all actives have a fitted effect of over 25% in size
Details: EPAC2 Rap1B-BODIPY-GDP exchange fluorescence, biochemical; series mostly up to 202 µM

Row | SMILES | Potency
12 | Nc1ccc2cc3ccc(N)cc3nc2c1 | inactive
13 | CCC(=O)O[C@H]1[C@H](O[C@@H]2[C@@H](C)[C@H](O[C@H]3C[C@@](C)(OC)[C@@H](O)[C@H](C)O3)[C@@H](C)C(=O)O[C@H](CC)[C@@](C)(O)[C@H](O)[C@@H](C)C(=O)[C@H](C)C[C@@]2(C)O)O[C@H](C)C[C@@H]1N(C)C | 17.5 µM (active)
14 | O=C(Nc1ccc(S(=O)(=O)N2CCOCC2)cc1)c1cc(Cl)ccc1NS(=O)(=O)c1ccc(Cl)s1 | 24.8 µM (active)
15 | COC(=O)C1=C(C)NC(COC(N)=O)=C(C(=O)OC(C)C)C1c1cccc(Cl)c1Cl (stereo unspecified) | 44.1 µM (active)
16 | Nc1cccc2c(N)cccc12 | inactive

From PubChem BioAssay (NCATS)
